According to PubChem BioAssay (NCATS):
Results filed as inconclusive are left out. Activity calls are given as the source filed them. Calls follow the shape of the dose curve; as a rule, active = well fitted inhibition curve with a large enough effect; inconclusive = small, poorly fitted or top-dose-only effect; inactive = no such curve, though single readings can be large or run the other way.

Test: qHTS Screen of the MIPE 4.0 Collection Against Ewings Sarcoma (TC32) (AID 1259256); also: nearly all actives have a fitted effect of over 45% in size
Settings: TC32 Ewing sarcoma viability, CellTiter-Glo, 48 h; series mostly up to 45.8 µM
From the text: There is a large unmet medical need for treatments for Ewing sarcoma, a pediatric sarcoma. We sought to identify compounds that inhibited Ewing sarcoma cells in vitro with the goal to then test promising drugs in two drug combinations in vitro to look for synergistic drug combinations. Promising combinations would then proceed to additional validation, including in vivo testing.
Using the NCATS developed oncology compound library called the Mechanism of Interrogation Plate (MIPE), four Ewing sarcoma cell lines were evaluated (TC32, TC71, RDES, EW8). Compounds, in a 12-point titration series, were incubated with cells for 48 hours and the read out was cell viability (CellTiter-Glo from Promega). These initial experiments were used to select appropriate concentrations of each single agent for subsequent two-drug matrix combinations such that the concentrations in the matrices would span both activity and non-activity.
Cells, in the log phase of growth, were seeded in 5 uL of RPMI plus 5% FBS, […] L-glutamine, 100 U/ml penicillin and 100 ug/ml streptomycin into 1536-well solid-bottom white tissue culture treated Greiner Bio One Plates (789173-F) using a MultiDrop Combi (Thermofisher Scientific) dispenser and a small sterile cassette. One column was media alone to be used as a :"no cells" control. The plates were then covered with sterilized stainless steel gasketed lids from Kalypsys. After allowing cells to attach for 4 hours, 23 nL of test compound or control (negative control DMSO and positive control 9.2 uM Bortezomib-final) were added from a 1536-well polypropylene compound source plate to each well using a 1536 head pin tool from Kalypsys. Cells were then incubated for 48 hours at 37C, 95% relative humidity and 5% CO2. After 48 hours, plates were removed from the incubator and 3 uL of CellTiter-Glo (Promega) was added using an Aurora Flying Reagent Dispenser Bioraptor. Plates were incubated at room temperature for 10 minutes prior to reading the luminescence on the Viewlux (PerkinElmer). The relative luciferase units are used to calculate the percent activity using the activity of DMSO in the cells and no cells columns for normalization of no inhibition and full inhibition respectively.
Potency is read from the fitted curve at half-maximal effect.

Row | SMILES | Potency
1 | COc1cc(Nc2ncc(F)c(Nc3ccc4c(n3)N(COP(=O)(O)O)C(=O)C(C)(C)O4)n2)cc(OC)c1OC | 3320 nM (active)
2 | COc1cc(=C2C=c3ccccc3=N2)[nH]c1=Cc1[nH]c(C)cc1C | 1180 nM (active)
3 | Cc1c(CN2CCN(S(C)(=O)=O)CC2)sc2c(N3CCOCC3)nc(-c3cnc(N)nc3)nc12 | 37.2 nM (active)
4 | C1Cc2[nH]nc(-c3nn[nH]n3)c2C1 | inactive
5 | CN(C)c1nc(Cc2ccc(NC(=O)c3ccc4ccccc4c3)cc2)nc(Cl)c1CC(=O)O | inactive
6 | CCN(CC)CCNC(=O)c1ccc2nc(-c3ccccc3)c(-c3ccc(CN4CCC(n5c(=O)[nH]c6ccccc65)CC4)cc3)nc2c1 | 18700 nM (active)
7 | Cc1c(Cn2c(C)nc3c(C(=O)O)cc(N4CCOCC4)cc32)cccc1C(F)(F)F | 14800 nM (active)
8 | CN(C)CC=CC(=O)Nc1cc2c(Nc3ccc(F)c(Cl)c3)ncnc2cc1O[C@H]1CCOC1 | 16600 nM (active)
9 | Cc1ccc(C(N)=O)cc1Nc1nccc(-c2cn(C(C)C)c3cnccc23)n1 | 16600 nM (active)
10 | COc1cccc(-c2ccc(NC(=O)C3=C(C(=O)O)CCC3)c(F)c2)c1 | 16600 nM (active)
11 | Cc1ccc(-c2ncn(-c3ccc(Nc4nccc(-c5cccc(N6CCOCC6)c5)n4)cc3)n2)cn1 | 52.6 nM (active)
12 | CC(C)c1cc(-c2n[nH]c(=O)n2-c2ccc3c(ccn3C)c2)c(O)cc1O | 52.6 nM (active)
13 | Cc1ccc(NC(=O)C2(c3ccc4c(c3)OC(F)(F)O4)CC2)nc1-c1cccc(C(=O)O)c1 | 52.6 nM (active)
14 | CC(C)C[C@H](NC(=O)CNC(=O)c1cc(Cl)ccc1Cl)B(O)O | 469 nM (active)
15 | O=C(C=Cc1c(C(=O)O)[nH]c2cc(Cl)cc(Cl)c12)Nc1ccccc1 | inactive
16 | Cc1[nH]nc2ccc(-c3cncc(OC[C@@H](N)Cc4ccccc4)c3)cc12 | 2960 nM (active)
17 | CCC(=C(c1ccccc1)c1ccc(OCCN(C)C)cc1)c1ccccc1 | 16600 nM (active)
18 | Cc1[nH]c2ccccc2c1CCNCc1ccc(C=CC(=O)NO)cc1 | 46.9 nM (active)
19 | COc1ccc(F)c(F)c1C(=O)c1cnc(NC2CCN(S(C)(=O)=O)CC2)nc1N | 2350 nM (active)
20 | O=C(Nc1ncc(-c2cc(C(F)F)nn2-c2c(Cl)cccc2Cl)s1)C1CC1 | 469 nM (active)

Row | SMILES | Potency
21 | COCCn1c2c([n+](Cc3cnccn3)c1C)C(=O)c1ccccc1C2=O | 5.3 nM (active)
22 | CNC(=O)c1ccccc1Nc1nc(Nc2ccc(N3CCOCC3)cc2OC)ncc1Cl | 662 nM (active)
23 | CCc1c2c(nc3ccc(O)cc13)-c1cc3c(c(=O)n1C2)COC(=O)[C@]3(O)CC | inactive
24 | O=C(Nc1cc(C(F)(F)F)cc(C(F)(F)F)c1)c1cc(Cl)ccc1O | 1180 nM (active)
25 | COc1cc(C)c(Sc2cnc(NC(=O)c3ccc(CNC(C)C(C)C)cc3)s2)cc1C(=O)N1CCN(C(C)=O)CC1 (stereo not given) | 5900 nM (active)
26 | Cc1cn2c(-c3cn[nH]c3)cnc2c(Nc2ccc(C(=O)N3CCNCC3)cc2F)n1 | 13200 nM (active)
27 | Cc1cn2cc(C(=O)N(C)CCO)cc(N[C@@H]3CCOc4cccc(C)c43)c2n1 | inactive
28 | NC(=O)c1c(OCc2c(F)cc(Br)cc2F)nsc1NC(=O)NCCCCN1CCCC1 | 14800 nM (active)
29 | CCCn1c(=O)c2[nH]c(-c3cnn(Cc4cccc(C(F)(F)F)c4)c3)nc2n(CC)c1=O | inactive
30 | Cc1nc2ccc(CN(C)c3ccc(C(=O)N[C@@H](CCC(=O)O)C(=O)O)s3)cc2c(=O)[nH]1 | 33.2 nM (active)
31 | CN(C)CCCN=c1c2ccccc2n(C)c2[nH]c(=O)n(C)c(=O)c12 | 2960 nM (active)
32 | COC(=O)C1=C(C)NC(C)=C(C(=O)OCCN2CCN(C(c3ccccc3)c3ccccc3)CC2)C1c1cccc([N+](=O)[O-])c1 (stereo not given) | inactive
33 | CNC(=O)CN1CCC(Oc2cc3c(Nc4cccc(Cl)c4F)ncnc3cc2OC)CC1 | 52.6 nM (active)
34 | CCN(CC)CCCCNc1ncc2cc(-c3cc(OC)cc(OC)c3)c(NC(=O)NC(C)(C)C)nc2n1 | 16600 nM (active)
35 | COc1cc2c(Nc3ccc(NC(=O)c4ccccc4)cc3)ncnc2cc1OCCCN1CCOCC1 | 3320 nM (active)
36 | O=c1[nH]nc(Sc2ncc([N+](=O)[O-])s2)n1-c1ccc2c(c1)OCCO2 | 2960 nM (active)
37 | CCN1CCN(Cc2ccc(-c3cc4c(N[C@H](C)c5ccccc5)ncnc4[nH]3)cc2)CC1 | 14.8 nM (active)
38 | CC[C@H]1CN2CCc3cc(OC)c(OC)cc3[C@H]2C[C@@H]1C[C@@H]1NCCc2cc(OC)c(OC)cc21 | 74.3 nM (active)
39 | CCCCCN(CCC12CC3CC(CC(C3)C1)C2)C(=O)NCCCc1ccncc1 | 14800 nM (active)
40 | O=C(Cc1ccc(-c2ccc(OCCN3CCOCC3)cc2)cn1)NCc1ccccc1 | 23.5 nM (active)
